High-throughput results deposited in PubChem by Broad Institute.
PAX8 reporter = inhibitors of PAX8 transcriptional activity in RMG-I cells. inhibition, % at 12.6 µM. RMG-I TPO-luciferase reporter, SteadyGlo, 24 h. hit rate 1.2% among 360,000. AID 652154;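 active = mean replicate inhibition at least 60% with every replicate also reaching 60%; inconclusive = only one of the two criteria is met; inactive = mean below 60% and not all replicates reaching 60%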;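 also: luciferase light reporting Pax8 driven TPO promoter activity; plate controls were median of neutral control wells for no effect and mitoxantrone controls for full effect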
PGC1a acetyl inh = PGC1a acetylation modulation, inhibitor mode; U2OS PGC1a acetylation, AlphaScreen anti-acetyl-lysine; with virally co-expressed GCN5 acetyltransferase; inhibition, % at 15.6 µM; hit rate 0.17% among 350,000; AID 651687;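 active = every replicate shows inhibition of at least 40%; inconclusive = mean inhibition at least 40% but some replicate below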;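 also: 0% = neutral control wells and 100% = positive control wells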
EWS-Fli block = blocks EWS/Fli oncoprotein-driven transcription; A673 NR0B1-luciferase reporter, viability-normalised; inhibition, % at 12.6 µM; hit rate 0.67% among 350,000;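 active = mean inhibition of at least 50% after viability correction, with every replicate also passing that limit; inconclusive = mean reaches 50% but only one of two replicates passes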;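 also: firefly luciferase signal divided by Alamar Blue viability fluorescence both relative to DMSO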
LGR2 antag = Drosophila LGR2 receptor signaling inhibition | HEK293 LGR2, CRE-luciferase, bursicon-stimulated, 4 h | inhibition, % at 9.99 µM | hit rate 0.35% among 380,000;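 active = drop in luminescence signal, shown as inhibition above about 50% in the replicate tests, limit read from the data, passing the limit was not always enough; inconclusive = probably only some replicates passing the limit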;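 also: agonist challenge used bursicon conditioned medium at about half maximal strength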
LMP1 NFkB inh = reduces LMP1-driven NF-kappaB luciferase signal; LMP1-induced NF-kappaB luciferase reporter cells, luminescence; inhibition, % at 12.5 µM; hit rate 0.69% among 350,000; in the data active = inhibition above about 41%; inconclusive = no clear call, values can overlap the other calls;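 also: 0% = neutral control wells and 100% = reference inhibitor control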
MITF TRPM1 inh = MITF TRPM1 promoter inhibition in SK-MEL-5 cells | SK-MEL-5 TRPM1 promoter luciferase, 24 h | inhibition, % at 12.5 µM | hit rate 0.83% among 330,000 | AID 488899;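 active = mean inhibition across replicates of 60% or more, whatever share of single replicates reaches that level; inconclusive = some that reach 60%, reason not given; inactive = mean inhibition across replicates below 60%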
Starred values were filed as active, the others as inactive; ? = inconclusive; / = not tested or not shown. An excerpt weighted towards active compounds, which were near 2.2% of everything screened.

SMILES	PAX8 reporter	PGC1a acetyl inh	EWS-Fli block	LGR2 antag	LMP1 NFkB inh	MITF TRPM1 inh
COc1ccccc1N=Nc1nc(-c2ccccc2)c(-c2ccccc2)[nH]1	6.0	/	/	-13.6	-26.4	-6.7
Cc1ccc2[nH]c(-c3ccccc3)cc(=O)c2c1	-20.3	-2.4	58.1*	/	18.1	13.3
COCCN(C(=O)C1CCCC1)c1c(N)n(Cc2ccccc2)c(=O)[nH]c1=O	6.0	/	0.0	20.2	5.2	10.0
Cc1ccc(NC(=O)c2nc[nH]c2C(=O)NCCCCNC(=O)c2[nH]cnc2C(=O)Nc2ccc(C)cc2)cc1	80.3*	-10.1	17.7	1.9	-3.0	2.6
Cc1cc(/C=C2\SC(=S)N(C)C2=O)c(C)n1-c1ccc(O)cc1	7.1	6.5	74.7*	64.2*	47.5*	75.9*
C[C@H](CO)N1C[C@H](C)[C@@H](CN(C)C(=O)C2CCOCC2)Oc2ncc(C#CC3(O)CCCC3)cc2C1=O	-21.3	7.5	-7.2	-1.4	/	/
CN1C(=O)c2cc(NC(=O)c3cncs3)ccc2OC[C@H]2O[C@@H](CC(=O)Nc3ccccc3F)CC[C@@H]21	28.8	4.0	1.9	/	/	/
CC1(C)C(=O)C=CC(=O)C(C)(C)C(=O)C=CC(=O)C(C)(C)C2=CC=C(O2)C(C)(C)C(=O)C=CC1=O	0.8	/	10.5	23.3	-11.6	91.7*
CCOc1cc(C=O)cc(N=Nc2cccc([N+](=O)[O-])c2)c1O	16.7	/	2.0	4.1	-9.7	16.4
O=C1C=CC(O)(c2cc(=O)c3c(O)cc(O)cc3o2)C=C1	88.9*	/	72.9*	89.3*	-65.4	80.5*
C[C@@H]1CCCCO[C@H](CN(C)C(=O)Nc2ccc(C(F)(F)F)cc2)[C@@H](C)CN([C@H](C)CO)C(=O)c2cc(NS(=O)(=O)c3cccs3)ccc2O1	3.4	8.6	-14.4	8.2	/	/
CCN(CC(=O)NCc1ccc(F)cc1)CC(=O)Nc1cc(S(=O)(=O)N(C)C)ccc1C	-2.6	1.5	7.9	-2.7	43.6*	7.8
C[C@@H]1CN([C@@H](C)CO)C(=O)c2cc(Br)cnc2O[C@@H]1CN(C)C(=O)C1CC1	/	0.8	-0.8	-0.6	/	/
O=C(Nc1ccc(NC(=O)c2ccco2)cc1)c1ccco1	-85.0	/	/	-27.2	-8.2	-52.0
C[C@@H]1CN([C@@H](C)CO)C(=O)Cc2cc(NS(=O)(=O)c3ccc(Cl)cc3)ccc2O[C@H]1CN(C)Cc1ccc(-c2ccccc2)cc1	68.9*	-16.0	34.4	-17.2	/	/
O=C(N/N=C/c1ccccc1Cl)c1n[nH]c2c1CCCC2	77.1*	/	14.5	71.5*	18.7	67.1*
Cc1cc(/C=C2\SC(=S)N(C)C2=O)c(C)n1-c1ccccc1O	-126.9	1.1	-59.8	-32.5	-0.4	-3.5
O=C(C=Cc1cccnc1)c1ccccc1	-115.0	33.2	1.9	-2.6	10.7	40.2
Clc1ccc2c(c1)C(N1CCNCC1)Cc1ccccc1S2 (centres undefined)	/	-38.1	/	/	-19.3	94.2*
CN(C)c1ccc2c(c1)[C@H]1C[C@H](CC(=O)NCc3ccc(Oc4ccccc4)cc3)O[C@@H](CO)[C@H]1O2	36.7	-8.5	20.1	11.3	/	/
O=C(Nc1sc2c(c1C(=O)O)CCCC2)c1ccc(F)cc1	15.7	-5.3	-352.1	-33.0	-9.5	/
O=C(Nc1ccccc1F)N1CCCCN2[C@@H](CO)[C@H](c3ccc(-c4cccnc4)cc3)[C@@H]2C1	-15.8	-0.9	/	-0.3	/	/
C[C@@H]1CN([C@@H](C)CO)C(=O)Cc2cc(NS(=O)(=O)c3ccccc3)ccc2O[C@H]1CN(C)C(=O)Nc1ccc(C(F)(F)F)cc1	25.3	-0.7	5.1	-14.1	/	/
O=C(O)CCc1nc(-c2ccccc2)no1	-3.0	-0.8	/	/	0.2	1.7
O=C(Nc1nncs1)C1COc2ccccc2O1 (centres undefined)	/	2.4	/	/	-10.6	-1.4
SMILES	PAX8 reporter	PGC1a acetyl inh	EWS-Fli block	LGR2 antag	LMP1 NFkB inh	MITF TRPM1 inh
CO[C@@H]1CN(C)C(=O)c2cc(NC(C)=O)ccc2OC[C@H](C)N(Cc2ccccc2C(=O)O)C[C@H]1C	-9.2	5.4	-0.1	-11.7	/	/
Cc1cccc(S(=O)(=O)N2CC[C@@H]3[C@@H](CO)Nc4ccc(C#Cc5ccccc5F)cc4[C@@H]32)c1	10.5	-1.8	-6.8	10.3	/	/
CCc1ccc(NC(=O)c2cnn3c(C(F)F)cc(C)nc23)cc1	6.7	-0.5	0.5	2.2	2.0	10.7
C[C@@H]1CCCCO[C@@H](CN(C)Cc2ccc(C(F)(F)F)cc2)[C@H](C)CN([C@@H](C)CO)C(=O)c2cc(NC(=O)Nc3ccc4c(c3)OCO4)ccc2O1	71.6*	3.8	-3.3	19.8	/	/
O=Nc1c2cc(-c3ccccc3)[nH]nc-2c2ccccc12	-85.7	-6.1	62.9*	?	-5.7	26.5
N#Cc1ncn(C2OC(CO)C(O)C2O)c1N (centres undefined)	-13.7	/	-3.1	11.5	0.0	/
O=C(C[C@H]1CC[C@H]2[C@@H](COC[C@H](O)CN2C(=O)Nc2ccc(Cl)c(Cl)c2)O1)NCc1ccc(Cl)cc1	69.7*	-0.4	-9.2	0.7	/	/
CC(C)(C)OC(=O)[C@H](Cc1ccccc1)NC(=O)c1nc[nH]c1C(=O)N[C@@H](Cc1ccccc1)C(=O)OC(C)(C)C	103.8*	-2.0	16.9	30.7	-3.6	12.5
O=C(N/N=C/c1ccc[nH]1)c1ccccc1OCc1ccc(F)cc1	12.5	-4.0	2.1	-9.2	4.6	9.3
COc1ccc(-c2cc(C(F)F)n3ncc(C(=O)N4CCc5ccccc54)c3n2)cc1	-16.0	6.0	57.2*	-12.8	19.1	21.7
Cc1ccc(-n2ncc(Br)c(Br)c2=O)cc1	/	/	/	/	18.6	83.4*
COc1ccc(-c2nc3ccccc3s2)cc1O	74.2*	-0.3	/	/	37.3	45.8
O=C(CS(=O)(=O)c1ccccc1)CS(=O)(=O)c1ccccc1	1.7	/	-1.6	-3.6	/	/
CO[C@@H]1CN(C)C(=O)c2cc(NS(=O)(=O)CC(F)(F)F)ccc2OC[C@@H](C)N(C(=O)c2ccc3c(c2)OCO3)C[C@@H]1C	-5.5	-2.2	-6.7	-2.0	/	/
O=C(O)c1ccc(N/N=C/c2ccc(-c3ccccc3)cc2)cc1	-59.3	/	-49.2	-5.1	-104.4	-85.4
NC1(C(=O)O)CSSC1	/	/	14.2	-9.0	0.7	64.6*
CC(=O)n1cc(N(C(=O)CCl)c2ccc([N+](=O)[O-])cc2)c2ccccc21	19.1	12.4	56.0*	-10.0	-2.7	69.2*
COc1ccc([Si](C)(C)[C@H]2[C@H](CCO)O[C@@]3(C(=O)N(Cc4ccc(N5CCOC5=O)cc4)c4ccccc43)[C@@H]2C)cc1	106.7*	/	23.6	/	/	/
O=[N+]([O-])c1ccc(N=Nc2ccc(O)cc2O)cc1	80.9*	10.0	/	/	-22.6	-13.2
COc1ccccc1[C@]1(C)ON(c2ccccc2C(F)(F)F)C1=O	48.0	/	1.2	36.8	73.3*	58.9
